Data: PubChem BioAssay (EPA / NIEHS)
The source made the active and inactive calls. The calls were made as follows: active = hit-call score of the fitted dose curve at least 0.9, where 1 is the maximum; inactive = score below 0.9.

Key:
[1] = ATG_CRE_CIS: Attagene CIS-FACTORIAL HepG2 Assay for human cAMP Responsive Element (CRE) binding protein 3 (AID 2282926); settings: HepG2 CRE cis-reporter, Attagene multiplexed mRNA; actives raise or lower the signal
Method in brief: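 Capillary electrophoresis of 6-FAM-labelled, HpaI-digested PCR products quantified reporter transcripts. These came from HepG2 transiently transfected with cis-element reporters and exposed to test chemicals for 24 hours, with DMSO defining baseline activity.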

[2] = target: CCAAT/enhancer-binding protein beta (Homo sapiens) (UniProt P17676); experiment: ATG_C_EBP_CIS: Attagene CIS-FACTORIAL HepG2 Assay for human CCAAT/Enhancer Binding Protein (C/EBP) beta (AID 2282927); settings: HepG2 Attagene cis-factorial transcription factor reporter; actives raise or lower the signal
Method in brief: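 Following a 24 h incubation with test chemical, transfected HepG2 cells yielded RNA whose reporter transcripts were quantified by RT-PCR and fluorescent capillary electrophoresis, with DMSO serving as baseline for bidirectional fitting.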

[3] = ATG_CMV_CIS: Attagene CIS-FACTORIAL HepG2 Assay for human CMV (Internal Marker) (AID 2282928); settings: HepG2 CMV promoter reporter, transcription factor profiling; actives raise or lower the signal;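 also: endpoint acts as a background internal control marker rather than a target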
Method in brief: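 Fluorescence intensity of RT-PCR-derived reporter fragments, resolved by capillary electrophoresis, gives the signal. HepG2 liver cells bearing transfected cis-element reporters were treated 24 h; activity in either direction was fit relative to DMSO-treated controls.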

[4] = ATG_DR4_LXR_CIS: Attagene CIS-FACTORIAL HepG2 Assay for human Liver X Receptor (LXR), DR4 submotif (AID 2282929); settings: HepG2 Attagene DR4 cis-reporter, mRNA transcription; actives raise or lower the signal
Method in brief: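 DR4 cis-reporter in HepG2, 24 h exposure. Detection: RT-PCR, 6-FAM labelling, CE fragment analysis. Endpoint fitted bidirectionally, DMSO = baseline.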

[5] = target: Aryl hydrocarbon receptor (Homo sapiens) (UniProt P35869); experiment: ATG_Ahr_CIS: Attagene CIS-FACTORIAL HepG2 Assay for human Aryl Hydrocarbon Receptor (Ahr) (AID 2282930); settings: HepG2 AhR cis-factorial reporter transcription; actives raise or lower the signal
Method in brief: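 Values derive from bidirectional fitting against DMSO negative control. Underlying signal: cis-element reporter mRNA in transiently transfected HepG2, harvested 24 h post-dose and measured by RT-PCR plus capillary electrophoresis.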

[6] = ATG_AP_1_CIS: Attagene CIS-FACTORIAL HepG2 Assay for human Activator Protein 1 (AP-1) (AID 2282931); settings: HepG2 Attagene cis-factorial AP-1 reporter mRNA; actives raise or lower the signal
Method in brief: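 Cis-regulated reporter units transiently expressed in HepG2 report endogenous transcription-factor activity. Signal: reporter mRNA at 24 h, via RT-PCR and fluorescent capillary electrophoresis. Endpoint derived by bidirectional fitting, DMSO as negative control.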

[7] = ATG_AP_2_CIS: Attagene CIS-FACTORIAL HepG2 Assay for human Activator Protein 2 (AP-2) (AID 2282932); settings: HepG2 AP-2 cis-reporter, Attagene transcription factor profiling; actives raise or lower the signal
Method in brief: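 Cells (HepG2) transfected with promoter-driven reporter constructs, treated 24 h. Total RNA reverse-transcribed, reporter cDNA PCR-amplified, FAM-labelled by primer extension, digested, resolved by capillary electrophoresis. Activity fitted both directions versus DMSO.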

[8] = ATG_BRE_CIS: Attagene CIS-FACTORIAL HepG2 Assay for human Bone Morphogenetic Protein (BMP) Response Element (BRE) (AID 2282933); settings: HepG2 BMP response element reporter, Attagene transcription factor profiling; actives raise or lower the signal
Method in brief: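 Read-out: reporter mRNA induction quantified by RT-PCR and capillary electrophoresis after 24 h chemical exposure of transfected HepG2 cells. Endogenous factor activity on the BMP response element; gain or loss fitted against DMSO baseline.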

[9] = target: Retinoic acid receptor alpha (Homo sapiens) (UniProt P10276); experiment: ATG_DR5_RAR_CIS: Attagene CIS-FACTORIAL HepG2 Assay for human Retinoic Acid Receptor Alpha (RARE), DR5 submotif (AID 2282934); settings: HepG2 Attagene cis-factorial RARE DR5 reporter, mRNA; actives raise or lower the signal;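 as to AC50: reporter responds to endogenous RAR alpha beta and gamma in HepG2 not RARA alone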
Method in brief: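 Endpoint fitted in both directions relative to DMSO as negative control. It reflects DR5 cis-element reporter mRNA induction in transiently transfected HepG2 cells, measured 24 h after dosing through RT-PCR and fluorescent capillary electrophoresis.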

[10] = target: Transcription factor E2F1 (Homo sapiens) (UniProt Q01094); experiment: ATG_E2F_CIS: Attagene CIS-FACTORIAL HepG2 Assay for human E2F Transcription Factor 1 (AID 2282935); settings: HepG2 Attagene cis-reporter, E2F reporter RNA transcripts; actives raise or lower the signal
Method in brief: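 First, HepG2 cells were transfected with reporter transcription units. Next, they were dosed for 24 h. Then RNA was isolated, converted to cDNA, PCR-amplified, FAM-labeled, HpaI-digested and analyzed by capillary electrophoresis.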

Transcription factor E2F1 (Homo sapiens), sequence (Q01094 whole entry, looked up): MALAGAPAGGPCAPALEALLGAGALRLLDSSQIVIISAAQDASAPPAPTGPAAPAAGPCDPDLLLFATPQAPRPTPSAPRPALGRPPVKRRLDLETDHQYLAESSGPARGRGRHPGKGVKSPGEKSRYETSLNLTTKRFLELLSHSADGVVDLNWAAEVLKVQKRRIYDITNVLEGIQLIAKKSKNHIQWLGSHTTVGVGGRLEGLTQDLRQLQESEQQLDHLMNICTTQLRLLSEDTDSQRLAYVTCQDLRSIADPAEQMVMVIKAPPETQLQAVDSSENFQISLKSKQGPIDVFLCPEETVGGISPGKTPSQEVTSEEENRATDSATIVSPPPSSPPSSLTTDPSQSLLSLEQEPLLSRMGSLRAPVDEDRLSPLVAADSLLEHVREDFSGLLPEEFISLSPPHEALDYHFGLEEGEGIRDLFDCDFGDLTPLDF
Retinoic acid receptor alpha (Homo sapiens), sequence (P10276 whole entry, looked up): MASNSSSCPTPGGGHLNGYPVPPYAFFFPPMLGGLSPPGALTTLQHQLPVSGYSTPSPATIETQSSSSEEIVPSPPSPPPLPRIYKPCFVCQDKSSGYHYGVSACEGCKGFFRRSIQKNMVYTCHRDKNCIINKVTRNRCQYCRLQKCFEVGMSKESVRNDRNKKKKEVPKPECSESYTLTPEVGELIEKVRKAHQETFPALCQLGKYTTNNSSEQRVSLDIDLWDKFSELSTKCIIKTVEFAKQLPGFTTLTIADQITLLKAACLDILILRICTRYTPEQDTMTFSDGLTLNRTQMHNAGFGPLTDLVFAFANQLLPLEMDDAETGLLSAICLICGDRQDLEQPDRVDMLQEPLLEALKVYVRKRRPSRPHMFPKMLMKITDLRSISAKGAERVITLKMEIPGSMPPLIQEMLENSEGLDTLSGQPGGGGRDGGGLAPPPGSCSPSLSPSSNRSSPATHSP
CCAAT/enhancer-binding protein beta (Homo sapiens), sequence (P17676 whole entry, looked up): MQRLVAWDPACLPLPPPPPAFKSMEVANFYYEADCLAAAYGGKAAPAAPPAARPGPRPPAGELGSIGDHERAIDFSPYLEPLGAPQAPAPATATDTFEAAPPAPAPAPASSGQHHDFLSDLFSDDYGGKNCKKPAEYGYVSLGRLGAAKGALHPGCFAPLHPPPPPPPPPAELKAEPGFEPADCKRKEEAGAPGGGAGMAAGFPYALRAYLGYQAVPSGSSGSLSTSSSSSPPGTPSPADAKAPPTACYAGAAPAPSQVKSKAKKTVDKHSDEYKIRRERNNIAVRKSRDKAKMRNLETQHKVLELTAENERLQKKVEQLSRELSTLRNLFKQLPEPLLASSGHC
Aryl hydrocarbon receptor (Homo sapiens), sequence (P35869 whole entry, looked up): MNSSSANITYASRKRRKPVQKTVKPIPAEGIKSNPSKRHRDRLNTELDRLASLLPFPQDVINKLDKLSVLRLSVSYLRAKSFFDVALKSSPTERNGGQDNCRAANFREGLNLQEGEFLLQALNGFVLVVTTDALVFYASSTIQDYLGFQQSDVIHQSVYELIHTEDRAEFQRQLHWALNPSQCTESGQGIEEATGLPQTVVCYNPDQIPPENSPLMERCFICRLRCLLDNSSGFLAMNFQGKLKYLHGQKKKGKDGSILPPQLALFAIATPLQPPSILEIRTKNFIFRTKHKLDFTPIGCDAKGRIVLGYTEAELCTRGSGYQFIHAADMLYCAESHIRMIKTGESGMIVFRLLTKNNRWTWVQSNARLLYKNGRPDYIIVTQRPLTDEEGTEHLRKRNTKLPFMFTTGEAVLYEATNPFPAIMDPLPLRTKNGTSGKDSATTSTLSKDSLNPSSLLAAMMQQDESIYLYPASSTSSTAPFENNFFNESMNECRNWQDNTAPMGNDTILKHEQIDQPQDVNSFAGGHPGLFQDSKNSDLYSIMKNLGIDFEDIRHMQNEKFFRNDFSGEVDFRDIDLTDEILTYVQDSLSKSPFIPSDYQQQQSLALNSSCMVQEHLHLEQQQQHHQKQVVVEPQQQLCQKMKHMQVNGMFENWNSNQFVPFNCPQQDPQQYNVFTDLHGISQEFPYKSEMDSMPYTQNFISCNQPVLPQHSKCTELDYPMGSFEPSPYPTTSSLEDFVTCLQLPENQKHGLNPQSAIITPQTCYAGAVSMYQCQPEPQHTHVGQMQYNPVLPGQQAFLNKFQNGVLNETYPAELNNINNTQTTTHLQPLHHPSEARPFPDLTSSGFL

Row | SMILES | outcome [1] | outcome [2] | outcome [3] | outcome [4] | outcome [5] | outcome [6] | outcome [7] | outcome [8] | outcome [9] | outcome [10] | AC50 [3] | AC50 [1] | AC50 [2] | AC50 [6] | AC50 [4] | AC50 [8] | AC50 [9] | AC50 [5] | AC50 [7]
1 | CCCCCC(C)O (stereo not given) | inactive | inactive | inactive | inactive | inactive | inactive | inactive | inactive | inactive | inactive |  |  |  |  |  |  |  |  | 
2 | CCOC(=O)NNc1nncc2ccccc12 | inactive | inactive | inactive | inactive | inactive | inactive | inactive | inactive | inactive | inactive |  |  |  |  |  |  |  |  | 
3 | C=CCOc1c(Br)cc(Br)cc1Br | inactive | inactive |  | inactive | inactive | inactive | inactive | inactive | inactive | inactive | 35.1 µM (active) |  |  |  |  |  |  |  | 
4 | CCCCCCCC[N+](C)(CCCCCCCC)CCCCCCCC | inactive | inactive | inactive | inactive | inactive | inactive | inactive | inactive | inactive | inactive |  |  |  |  |  |  |  |  | 
5 | Nc1ncn([C@@H]2O[C@H](CO)[C@@H](O)[C@H]2O)c(=O)n1 |  |  | inactive | inactive | inactive | inactive | inactive | inactive | inactive | inactive |  | 9.4 µM (active) | 15.4 µM (active) |  |  |  |  |  | 
6 | CCC(C)(C)C1CCCCC1OC(C)=O (stereo not given) | inactive | inactive |  | inactive | inactive |  | inactive | inactive | inactive | inactive | 155 µM (active) |  |  | 158 µM (active) |  |  |  |  | 
7 | [Cl][Bi]([Cl])([c]1ccccc1)([c]1ccccc1)[c]1ccccc1 |  | inactive | inactive |  | inactive |  | inactive |  | inactive | inactive |  | 6.38 µM (active) |  | 5.85 µM (active) | 3.07 µM (active) | 6.21 µM (active) |  |  | 
8 | CC(C)CCCCCOC(=O)CCS | inactive | inactive | inactive | inactive | inactive | inactive | inactive | inactive | inactive | inactive |  |  |  |  |  |  |  |  | 
9 | CCN(CC#N)c1cccc(C)c1 | inactive | inactive | inactive | inactive | inactive | inactive | inactive | inactive | inactive | inactive |  |  |  |  |  |  |  |  | 
10 | COC(=O)c1cc(Cl)ccc1[N+](=O)[O-] | inactive | inactive | inactive | inactive | inactive | inactive | inactive | inactive | inactive | inactive |  |  |  |  |  |  |  |  | 
11 | CCCCCCCCCCc1ccccc1 | inactive | inactive | inactive | inactive | inactive | inactive | inactive | inactive |  | inactive |  |  |  |  |  |  | 84.7 µM (active) |  | 
12 | CCC(CO)CO | inactive | inactive | inactive | inactive | inactive | inactive | inactive | inactive | inactive | inactive |  |  |  |  |  |  |  |  | 
13 | CCOC(=O)c1ccccc1C(=C1C=C(Br)C(=O)C(Br)=C1)c1cc(Br)c(O)c(Br)c1 |  |  |  |  |  |  |  |  |  | inactive | 53.7 µM (active) | 25.4 µM (active) | 18.8 µM (active) | 51.7 µM (active) | 21.5 µM (active) | 109 µM (active) | 21.3 µM (active) | 26.2 µM (active) | 49.9 µM (active)
14 | CCN(CC)c1ccc(C(=O)c2ccccc2C(=O)O)c(O)c1 | inactive | inactive | inactive | inactive | inactive | inactive | inactive | inactive | inactive | inactive |  |  |  |  |  |  |  |  | 
15 | CC(C)=CCC/C(C)=C\C#N | inactive | inactive | inactive | inactive | inactive | inactive | inactive | inactive | inactive | inactive |  |  |  |  |  |  |  |  | 
16 | CCOc1ccc(N)c([N+](=O)[O-])c1 | inactive | inactive | inactive | inactive | inactive | inactive | inactive | inactive | inactive | inactive |  |  |  |  |  |  |  |  | 
17 | OCCCS | inactive | inactive | inactive | inactive | inactive | inactive | inactive | inactive | inactive | inactive |  |  |  |  |  |  |  |  | 
18 | CCCc1ccc(OC)cc1 | inactive | inactive | inactive | inactive | inactive | inactive | inactive | inactive | inactive | inactive |  |  |  |  |  |  |  |  | 
19 | O=C(O)c1ccccc1Nc1cccc(C(F)(F)F)c1 | inactive | inactive | inactive |  | inactive |  | inactive | inactive | inactive | inactive |  |  |  | 60 µM (active) | 9.37 µM (active) |  |  |  | 
20 | CCCCCCCC/C=C\CCCCCCCC(=O)O | inactive | inactive | inactive |  | inactive |  | inactive | inactive |  | inactive |  |  |  | 137 µM (active) | 48.7 µM (active) |  | 85.9 µM (active) |  | 
21 | CCC(C)OC(=O)c1ccc(O)cc1 (stereo not given) | inactive | inactive |  | inactive | inactive | inactive | inactive | inactive | inactive | inactive | 67.6 µM (active) |  |  |  |  |  |  |  | 
22 | C=C[C@](C)(O)CC[C@@H]1[C@@]2(C)CCCC(C)(C)[C@@H]2CC[C@@]1(C)O | inactive | inactive | inactive | inactive | inactive | inactive | inactive | inactive | inactive | inactive |  |  |  |  |  |  |  |  | 
23 | CC[C@H]1OC(=O)[C@H](C)[C@@H](O[C@H]2C[C@@](C)(OC)[C@@H](O)[C@H](C)O2)[C@H](C)[C@@H](O[C@@H]2O[C@H](C)C[C@H](N(C)C)[C@H]2O)[C@](C)(O)C[C@@H](C)C(=NOCOCCOC)[C@H](C)[C@@H](O)[C@]1(C)O | inactive | inactive | inactive | inactive | inactive | inactive | inactive | inactive | inactive | inactive |  |  |  |  |  |  |  |  | 
